Results reported in paper PMC12548414.
About 20 (1%) of roughly 1,600 compounds showed an effect of 50% or more. The entries come from a sample that favours strong results as a whole.

test system: T1, E. coli pLC1021 (luc-trpAt trans-translation reporter); design: species or system Escherichia coli pLC1021; luc-trpAt non-stop luciferase reporter; luminescence rises when trans-translation is inhibited; normalized to KKL-35 and DMSO; details: reporter signal, KKL-35 = 100%; rise means trans-translation inhibition; 2 h, 20 µM
T1 construct: pLC1021 luc-trpAt reporter strain
How it was run: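 Cells carrying the non-stop luc-trpAt reporter were exposed to 20 µM compound for 2 h at room temperature, then Bright-Glo was added and luminescence read at 560 nm after 10 min. Signals were normalised per plate to DMSO and 20 µM KKL-35 wells. Hits: activity one SD above the median; ≥2 biological repeats averaged.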

**Q.** `CC(C)(C)c1cc(NCCCn2ccnc2)n2ncc(-c3ccc(Cl)cc3)c2n1` [KKL-1011] was tested. Which “% activation” value did it give?
**A.** 9%

**Q.** For `COc1ccc(CCN=C(S)N2CCN(C/C=C/c3ccccc3)CC2)cc1OC` [KKL-1528], which “% activation” value is on record?
**A.** 2%

**Q.** How did the “% activation” value turn out when `Cc1oc(-c2ccc3ccccc3c2)nc1CN1CCN(c2cnccn2)CC1` [KKL-0659] was run?
**A.** 0%

**Q.** With `Cc1ccc(-c2cc(C(=O)N3CCCC(N4CCN(c5ccccc5C)CC4)C3)[nH]n2)s1` (centres unmarked) [KKL-0485] as the compound, how does the “% activation” value read?
**A.** 0%

**Q.** For `CC(C)(C)C(=O)CC1(O)Oc2ccccc2N=C1C=C(O)C(C)(C)C` (centres unmarked) [KKL-1740], which “% activation” value is on record?
**A.** 6%

**Q.** With `O=C(Nc1ccc(F)cc1)NC1CCCCCCC1` [KKL-1335] as the compound, how does the “% activation” value read?
**A.** 0%

**Q.** Which “% activation” value does the source give for `O=C(Nc1ccc2c(c1)CN(C(=O)/C=C/c1cccs1)CC2)c1ccncc1` [KKL-0616] here?
**A.** 0%

**Q.** `COc1ccc(-c2cc(=O)c3cc(OCC(=O)OC(C)C)ccc3o2)cc1` [KKL-1864] was tested. Which “% activation” value did it give?
**A.** 2%

**Q.** How did the “% activation” value turn out when `CCOC(=O)c1ccc(NC(=O)C2C(=O)N(C)C3(C)CC2c2ccccc2O3)cc1` (centres unmarked) [KKL-1246] was run?
**A.** 0%

**Q.** Which “% activation” value does the source give for `CN(CCn1ccnc1)Cc1cn(Cc2ccccc2)nc1-c1cc2ccccc2o1` [KKL-0649] here?
**A.** 0%

**Q.** For `CCC1CCCCN1C(=O)COC(=O)c1cc2ccccc2cc1O` (stereo not drawn) [KKL-0823], which “% activation” value is on record?
**A.** 0%

**Q.** With `OC(CN1CCC2(CC1)CC(O)c1cc(F)ccc1O2)c1ccc2c(c1)CCCC2` (centres unmarked) [KKL-0925] as the compound, how does the “% activation” value read?
**A.** 0%

**Q.** Which “% activation” value does the source give for `Cc1cccc(NC(=S)NC(=O)CC23CC4CC(CC(C4)C2)C3)c1` [KKL-1311] here?
**A.** 0%

**Q.** For `O=C(COc1cccc(F)c1)Nc1nc(-c2ccccn2)cs1` [KKL-1787], which “% activation” value is on record?
**A.** 5%

**Q.** Which “% activation” value does the source give for `Clc1ccc(Nc2nc(-c3ccccn3)cs2)nc1` [KKL-1793] here?
**A.** 0%

**Q.** For `Oc1c(CN2CCc3ccccc3C2)cc(Cl)c2cccnc12` [KKL-0391], which “% activation” value is on record?
**A.** 42%

**Q.** Which “% activation” value does the source give for `CCC(Sc1nc2ccccc2o1)C(=O)Nc1nnc(C)s1` (stereo not drawn) [KKL-1356] here?
**A.** 2%

**Q.** `CSc1ncc(CN2CCCC(C(=O)c3ccc(-c4ccccc4)c(F)c3)C2)cn1` (centres unmarked) [KKL-0344] was tested. Which “% activation” value did it give?
**A.** 0%

**Q.** With `CC(C)c1noc(N2CCC(C(C)Oc3cnc(-c4ccc(S(C)(=O)=O)c(F)c4)cn3)CC2)n1` (centres unmarked) [KKL-1810] as the compound, how does the “% activation” value read?
**A.** 0%

**Q.** Which “% activation” value does the source give for `COC(=O)COc1ccc(NC(=O)c2ccccc2Br)cc1` [KKL-1572] here?
**A.** 0%

**Q.** Which “% activation” value does the source give for `CNc1nc(SCC(=O)N(C)Cc2ccc(Cl)s2)nc2ccccc12` [KKL-1768] here?
**A.** 0%

**Q.** With `CCOC(=O)c1c(NC(=O)COc2ccc(C(C)C)cc2)sc2c1CCC2` [KKL-1530] as the compound, how does the “% activation” value read?
**A.** 0%

**Q.** With `CC1CN(c2ccc([N+](=O)[O-])cc2)CCN1C(=O)c1cccc(Br)c1` (stereo not drawn) [KKL-1355] as the compound, how does the “% activation” value read?
**A.** 0%

**Q.** How did the “% activation” value turn out when `Cc1ccc(C(=O)NC[C@H]2C[C@@H]3CCN2C[C@@H]3c2cc(-c3ccc4ccccc4c3)nn2C)cc1` [KKL-0337] was run?
**A.** 0%

**Q.** `NC1CCc2nc(-c3cccnc3)nc(Nc3ccc(Cl)cc3)c2C1` (stereo not drawn) [KKL-0540] was tested. Which “% activation” value did it give?
**A.** 119%

**Q.** With `O=C(NCc1cc(Cl)cc(Cl)c1)c1c(C(F)(F)F)nc2ccccn12` [KKL-1807] as the compound, how does the “% activation” value read?
**A.** 0%

**Q.** `COC(=O)[C@@H](NC(=O)c1cc(COc2c(F)cccc2F)on1)c1ccccc1` [KKL-0496] was tested. Which “% activation” value did it give?
**A.** 8%

**Q.** How did the “% activation” value turn out when `COc1ccc(C(=O)Oc2cccc3cccnc23)cc1[N+](=O)[O-]` [KKL-1648] was run?
**A.** 0%

**Q.** `COc1cccc(-c2cc(CC3(O)CCN(Cc4[nH]c5ccc(C)cc5c4C)CC3)on2)c1` [KKL-0315] was tested. Which “% activation” value did it give?
**A.** 0%

**Q.** Which “% activation” value does the source give for `N#Cc1ncn(-c2ccc3nnc(C(F)(F)F)n3n2)n1` [KKL-1886] here?
**A.** 0%

**Q.** `O=C(Nc1cccc(Cl)c1)Nc1ccccc1OC(F)(F)C(F)F` [KKL-0431] was tested. Which “% activation” value did it give?
**A.** 21%

**Q.** For `Fc1ccc(Nc2nc(-c3ccccn3)cs2)cc1` [KKL-0715], which “% activation” value is on record?
**A.** 18%
